Test results as given in the supplement of paper PMC12632987.
Whole data set: some 2,300 sequences, median “median log2 fold change of GCK-ALFA target abundance (FLAG IP / Myc IP barcode read proportion)” near 0.095, cut for the lowest 2% near -0.47. What follows is part of a selection rich in the lowest values, with near analogues and random picks from the rest.

B1: LC3A_23_609 (protein)
chain: MYLIDFEVDLIGEPEEIEKIEKELLEALEEFLEENKDKIVDYEIEVEREELEDGRTYLSIRLKILIDGTREEAEALANEITTIASEIAPDAVISVEVEEV
B2: LC3A_147_509 (protein)
chain: YIVEIDIDLLVKNKVEEVKEKFKEIVEELKKKGYEVELEIEEEKIDENTYYVKVKITIKAETKEEAEEAANLTLDLLDKLEEELKEDILGSLISVEITEA
B3: LC3A_free_39_2183 (protein)
chain: SSEETKKLKEELLKLAEEEGEETKELAEKLIELIGEELERIKRLLELMKKLKEAGVDLKEALKEALELAEELKKKGKSKEEIAEAVLELMQDKYNLIPID
B4: LC3A_free_26_2149 (protein)
chain: DEFIDIVELDKAIDLLEELLKLLEENELASEEEKKLAKEALEEAKKETLESLKKALKLVEELLKLLKKNEKLPEETKKKLIKLAEEAIKHIKENIKIMES
B5: LC3A_3_1540 (protein)
chain: MDAAVAAALARLRAAGASAATLAAFEAAVAALRERGYDAALETLIAETDRLLGLSDALLLAFFEEVLELVETEDIDEEELIARIREIARTTLSEAEIEEL
B6: LC3A_28_1107 (protein)
chain: SSVDEENAKALAEAEKAAAAGEPAVITITVKSTDTQEDIDKKIETMEKIAEILKDVKDAAIIIDLDGEIPQEYLDKLADKGEEIEKKYPNITVIIALDEE
B7: LC3A_3_1662 (protein)
chain: AEELIEETLAWLREQGRSEETLEAAREAMTALKEKGYYEALETFAELLRELADLSDELLLELAEEVLELVETSDLDEESMTEEIREIARTIRSEAEIEEL
B8: LC3A_132_246 (protein)
chain: SEEEYKKALAELKEIIDKIVELLKEGKDPLPAIVELEEKAREIAEKLSLEETEKLVEETIEYAEKRFEEELDPNDEEARRTLDIIEMLLEGVLIEKELRS
B9: LC3A_132_247 (protein)
chain: SEEELEKALEELKEILEKIVELLKAGKDPLPQIVKLEELAREIAKKLSLEETEKLVDEAIEYAEELFEKELDPNDEEARRTLDIIEMSLEGVLIEKELES
B10: LC3A_132_248 (protein)
chain: SEEELKEALEELKEILEKIVEALKNGEDPLPLIVELEEKALEIAEKLSLEETEELIDEAKEYAEELFEEELDPNDEEARRTLDIIEMLLDGVLIEKELKS
B11: LC3A_28_830 (protein)
chain: SKIEERIAKFKAEAEAAKASQEPATLTITVTSEDTVEEAKKIAEAMKEEAEKLKDVPDIGIVIDTDGKIDPEVLKILTDTADEIEEKYPNVTVIIALPEE
B12: LC3A_23_622 (protein)
chain: MYKVTVEADTIATPEEAEKYIKLVKEKVEEIKEKYKDKIEEVKLEIEREELPDGTVYLHITVTIIVKDDEELAQKLKNELVDFFDKNIPNGVISYEIEKL
B13: LC3A_free_46_2410 (protein)
chain: YVAEIDVDALAETKEKAEEFAKKIEEAAKEIAKEYGIEVEIEVKISKDEDGTYFVEIEITLEAETKETLEKAVNELIDKIEEIAEELGVSIIISYEISEA
B14: LC3A_28_1055 (protein)
chain: SAVEEQIKKALEEAKELAAKGEEALIEIEIEEDDTEEDVEKKLKTIEEIAEINKDLPSTSIIVNVNNKNKEEVTKKFADLGDELEKKYPNVTVIIALSEE
B15: LC3A_28_1327 (protein)
chain: SELEEQLEKQRKEALELAEKGEDVLIEVTITPETTLEEAEELMEKLRELVKEVAPKVKVSIVVDVEGGVSQEVIDAIAEKADEIEKEYPNATVIIALDED
B16: LC3A_free_39_2199 (protein)
chain: SEEEEEEAEEEILELAEEEGEEALEAAEELLEELEGNLELVEAVLEQVKRAKEEGADVLELLKRLLELVRKLQEEGKSEEEIIEAIEEEADVIINLIPID
B17: LC3A_28_1010 (protein)
chain: MSVVEETKKEAEKALEEAKKGNDAYLEIKITKDTTLEEVKEIGKIIEETAKKISEIENVKLYIVVDDDSNEEKHNIILDKLDEIEKKYPNVSSIVAYTDE
B18: LC3A_3_1354 (protein)
chain: SEELIEEQIERLREAGFSEEVLEAARAAFEGLAAQGHEEGIELLTEALLKHKDAPEEKKLRVLNNLLAEVQANPNLTQEEVEELVKLADLDLAIEELDEE
B19: LC3A_132_313 (protein)
chain: SEKKYEEIKKKLEELLKEAEKNINDKEKVEELLKEIRKLLEEAEKELSPEQVKELYDFVADRLYKLSLKADEAGKEDVSLLLDAAAIEAASKALKAEKKI

Biological target: MAP1LC3A, Q9H492
Test: median log2 fold change of GCK-ALFA target abundance (FLAG IP / Myc IP barcode read proportion) (log2 ratio); each designed protein is fused to an ALFA-tag nanobody in HEK293 cells to bring the named protein to FLAG-tagged glucokinase (GCK); Myc marks an untargeted standard; higher = target protein stabilised (more abundant)
Settings: target protein: 3xFLAG-MCP-GCK-ALFA reporter; HEK293 landing pad (RPLP)
Procedure: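 LABEL-seq trans screen in HEK293 landing-pad cells. Each de novo designed 100-aa effector handle, binding the indicated effector (E3 ligase, DUB or autophagy protein), is fused to a constant NbALFA target handle and induced with 2 ug/mL doxycycline. A FLAG-MCP-GCK-ALFA target and a Myc-MCP standard reporter were transfected, and after 48 h circRNA barcodes were recovered by anti-FLAG and anti-Myc IP and sequenced. The value is the median across barcodes (at least 3 per design) of log2(FLAG/Myc read-proportion ratio), with the two transfection replicates pooled. Negative values mean degradation and positive values mean stabilisation of the target.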

Binder | median log2 fold change
B1 | -0.664
B2 | -0.0549
B3 | 0.066
B4 | -0.0408
B5 | 0.222
B6 | 0.154
B7 | -0.0559
B8 | -0.415
B9 | -0.371
B10 | -0.698
B11 | 0.132
B12 | -0.561
B13 | 0.0318
B14 | 0.0494
B15 | -0.563
B16 | 0.103
B17 | -0.515
B18 | 0.184
B19 | -0.171
